Several values for one entry are separate records, joined by “and”; a condition that tells them apart may be missing. Equal values may be shown once. In all, about 5,500 compounds went through this assay and about 2,000 (36%) were called active. Roughly 18% stayed inconclusive and do not appear here. No stated cut-off is given here; in the data, active means normalized growth mostly below about 0.91 (no sharp cut-off); inconclusive means no clear call, values can overlap the other calls; inactive means mostly above about 0.92. The list shows a part of the results.
Experiment: chemical genetic growth profiling, strain panel (AID 1159580);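 further: tested at 20 µM; growth read once vehicle control cultures reached saturation at 30 °C; 1 = growth at the plate median or of vehicle wells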
Conditions: growth OD

Measured: normalized growth

CC1=C(CC(=O)O)c2cc(F)ccc2/C1=C\c1ccc(S(C)=O)cc1 (stereo unspecified)
inactive: S. cerevisiae deletion strains, locus YJR075W, strain HOC1, stronger effect = lower value 1 | S. cerevisiae deletion strains, locus YKL009W, strain mrt4, stronger effect = lower value 0.993 | S. cerevisiae deletion strains, locus YKL068W, stronger effect = lower value 1.01 | S. cerevisiae deletion strains, locus YKL085W, strain MDH1 (second series), stronger effect = lower value 1.02 | S. cerevisiae deletion strains, locus YKL085W, strain MDH1, stronger effect = lower value 1.02 | S. cerevisiae deletion strains, locus YKL160W, strain elf1, stronger effect = lower value 1 | S. cerevisiae deletion strains, locus YKL190W, strain CNB1, stronger effect = lower value 1.01 | S. cerevisiae deletion strains, locus YKR001C, strain vps1, stronger effect = lower value 0.997 | S. cerevisiae deletion strains, locus YKR026C, strain gcn3, stronger effect = lower value 1.01 | S. cerevisiae deletion strains, locus YKR091W, strain srl3, stronger effect = lower value 1.02 | S. cerevisiae deletion strains, locus YLL001W, strain dnm1, stronger effect = lower value 0.998 | S. cerevisiae deletion strains, locus YLL026W, stronger effect = lower value 1.03 | S. cerevisiae deletion strains, locus YLL041C, strain sdh2, stronger effect = lower value 1.02 | S. cerevisiae deletion strains, locus YLR027C, strain aat2, stronger effect = lower value 1.02 | S. cerevisiae deletion strains, locus YLR039C, strain RIC1, stronger effect = lower value 1.01 | S. cerevisiae deletion strains, locus YLR058C, strain SHM2, stronger effect = lower value 1 | S. cerevisiae deletion strains, locus YLR102C, strain apc9, stronger effect = lower value 1.02 | S. cerevisiae deletion strains, locus YLR113W, strain HOG1, stronger effect = lower value 1 | S. cerevisiae deletion strains, locus YLR221C, strain rsa3, stronger effect = lower value 0.999 | S. cerevisiae deletion strains, locus YLR258W, strain gsy2, stronger effect = lower value 1.01 | S. cerevisiae deletion strains, locus YLR262C, strain YPT6 (second series), stronger effect = lower value 1.02 | S. cerevisiae deletion strains, locus YLR262C, strain YPT6, stronger effect = lower value 0.995 | S. cerevisiae deletion strains, locus YLR268W, strain sec22, stronger effect = lower value 1.06 | S. cerevisiae deletion strains, locus YLR320W, strain mms22, stronger effect = lower value 1 | S. cerevisiae deletion strains, locus YLR330W, strain CHS5, stronger effect = lower value 1.01 | S. cerevisiae deletion strains, locus YLR342W, strain FKS1 (second series), stronger effect = lower value 1.02 | S. cerevisiae deletion strains, locus YLR342W, strain FKS1, stronger effect = lower value 0.99 | S. cerevisiae deletion strains, locus YLR357W, strain rsc2, stronger effect = lower value 1.05 | S. cerevisiae deletion strains, locus YLR370C, strain arc18, stronger effect = lower value 1.03 | S. cerevisiae deletion strains, locus YLR371W, strain rom2, stronger effect = lower value 1.03 | S. cerevisiae deletion strains, locus YLR384C, strain iki3, stronger effect = lower value 1.02 | S. cerevisiae deletion strains, locus YLR418C, strain cdc73, stronger effect = lower value 1.02 | S. cerevisiae deletion strains, locus YML016C, strain PPZ1, stronger effect = lower value 1 | S. cerevisiae deletion strains, locus YML032C, strain rad52, stronger effect = lower value 1.03 | S. cerevisiae deletion strains, locus YML120C, strain ndi1, stronger effect = lower value 1.03 | S. cerevisiae deletion strains, locus YML124C, strain tub3, stronger effect = lower value 1.01 | S. cerevisiae deletion strains, locus YMR058W, strain fet3, stronger effect = lower value 1.03 | S. cerevisiae deletion strains, locus YMR078C, strain ctf18, stronger effect = lower value 1.01 | S. cerevisiae deletion strains, locus YMR125W, strain sto1, stronger effect = lower value 1.02 | S. cerevisiae deletion strains, locus YMR129W, stronger effect = lower value 1.02 | S. cerevisiae deletion strains, locus YMR205C, strain PFK2, stronger effect = lower value 1.03 | S. cerevisiae deletion strains, locus YMR223W, strain ubp8, stronger effect = lower value 0.995 | S. cerevisiae deletion strains, locus YMR231W, strain pep5, stronger effect = lower value 1.02 | S. cerevisiae deletion strains, locus YMR263W, strain SAP30, stronger effect = lower value 1.01 | S. cerevisiae deletion strains, locus YMR307W, strain GAS1, stronger effect = lower value 1 and 1.02 | S. cerevisiae deletion strains, locus YNL067W, strain RPL9B, stronger effect = lower value 1.01 | S. cerevisiae deletion strains, locus YNL071W, strain lat1, stronger effect = lower value 1.02 | S. cerevisiae deletion strains, locus YNL128W, strain TEP1, stronger effect = lower value 1.03 | S. cerevisiae deletion strains, locus YNL153C, strain GIM3, stronger effect = lower value 1.01 and 1.06 | S. cerevisiae deletion strains, locus YNL175C, strain NOP13, stronger effect = lower value 1.02 | S. cerevisiae deletion strains, locus YNL183C, strain NPR1, stronger effect = lower value 0.946 | S. cerevisiae deletion strains, locus YNL197C, strain WHI3, stronger effect = lower value 1.02 | S. cerevisiae deletion strains, locus YNL209W, strain ssb2, stronger effect = lower value 1.02 | S. cerevisiae deletion strains, locus YNL224C, strain SQS1, stronger effect = lower value 1.02 | S. cerevisiae deletion strains, locus YNL233W, strain BNI4, stronger effect = lower value 1.01 | S. cerevisiae deletion strains, locus YNL248C, strain rpa49, stronger effect = lower value 1 | S. cerevisiae deletion strains, locus YNL250W, strain rad50, stronger effect = lower value 1.01 | S. cerevisiae deletion strains, locus YNL271C, strain bni1, stronger effect = lower value 1.01 | S. cerevisiae deletion strains, locus YNL298W, strain CLA4, stronger effect = lower value 0.991 | S. cerevisiae deletion strains, locus YNL307C, strain MCK1, stronger effect = lower value 1.03 | S. cerevisiae deletion strains, locus YNL322C, strain KRE1 (second series), stronger effect = lower value 1.02 | S. cerevisiae deletion strains, locus YNL322C, strain KRE1, stronger effect = lower value 1.01 | S. cerevisiae deletion strains, locus YNR049C, strain mso1, stronger effect = lower value 1.03 | S. cerevisiae deletion strains, locus YNR052C, strain pop2, stronger effect = lower value 1.02 | S. cerevisiae deletion strains, locus YOL006C, strain TOP1, stronger effect = lower value 0.99 | S. cerevisiae deletion strains, locus YOL012C, strain htz1 1.13 | S. cerevisiae deletion strains, locus YOL147C, strain pex11, stronger effect = lower value 1.02 | S. cerevisiae deletion strains, locus YOR001W, strain rrp6, stronger effect = lower value 1.04 | S. cerevisiae deletion strains, locus YOR061W, strain CKA2, stronger effect = lower value 1 | S. cerevisiae deletion strains, locus YOR069W, strain VPS5, stronger effect = lower value 1.01 | S. cerevisiae deletion strains, locus YOR070C, strain gyp1, stronger effect = lower value 1.01 | S. cerevisiae deletion strains, locus YOR080W, strain dia2, stronger effect = lower value 1.04 | S. cerevisiae deletion strains, locus YOR083W, strain WHI5 (second series), stronger effect = lower value 1.03 | S. cerevisiae deletion strains, locus YOR083W, strain WHI5, stronger effect = lower value 0.986 | S. cerevisiae deletion strains, locus YOR106W, strain vam3, stronger effect = lower value 1.01 | S. cerevisiae deletion strains, locus YOR136W, strain idh2, stronger effect = lower value 1.01 | S. cerevisiae deletion strains, locus YOR144C, strain elg1, stronger effect = lower value 1.02 | S. cerevisiae deletion strains, locus YOR184W, strain ser1, stronger effect = lower value 1.01 | S. cerevisiae deletion strains, locus YOR231W, strain MKK1, stronger effect = lower value 0.975 | S. cerevisiae deletion strains, locus YOR265W, strain rbl2, stronger effect = lower value 1.02 | S. cerevisiae deletion strains, locus YOR270C, strain vph1, stronger effect = lower value 1.04 | S. cerevisiae deletion strains, locus YOR290C, strain snf2, stronger effect = lower value 1.02 | S. cerevisiae deletion strains, locus YOR316C, strain cot1, stronger effect = lower value 1.02 | S. cerevisiae deletion strains, locus YPL051W, strain arl3, stronger effect = lower value 0.996 | S. cerevisiae deletion strains, locus YPL055C, strain LGE1, stronger effect = lower value 0.98 | S. cerevisiae deletion strains, locus YPL078C, strain atp4, stronger effect = lower value 1.01 | S. cerevisiae deletion strains, locus YPL106C, strain sse1, stronger effect = lower value 1.03 | S. cerevisiae deletion strains, locus YPL240C, strain hsp82, stronger effect = lower value 1.02 | S. cerevisiae deletion strains, locus YPL241C, strain CIN2, stronger effect = lower value 1.01 | S. cerevisiae deletion strains, locus YPL256C, strain CLN2, stronger effect = lower value 0.994 | S. cerevisiae deletion strains, locus YPR119W, strain clb2, stronger effect = lower value 1.02 | S. cerevisiae deletion strains, locus YPR141C, strain kar3, stronger effect = lower value 1.02 | S. cerevisiae deletion strains, locus YPR163C, strain tif3, stronger effect = lower value 1.02 | S. cerevisiae deletion strains, locus YPR167C, strain met16, stronger effect = lower value 1.02 | S. cerevisiae deletion strains, strain wtn01, stronger effect = lower value 1.03 | S. cerevisiae strains, strain wild type, stronger effect = lower value 1.01

From PubChem BioAssay AID1159580 (chemical genetic matrix, 2015)
